From PubChem BioAssay (NCI)
This is part of a sample that, as a whole, favours compounds with a hit. Of some 83,000 tested, about 20% had one in any assay.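 Negative percent growth values reflect cell death: -40 means 40% of the cells present at the start died, and -100 means all died.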 Values without a mark were called inactive. The source made the active and inactive calls. Rule for the calls: active = growth percent below 10; inactive = the rest.

How the values were obtained:
Experiment in all cases: NCI-60 one-dose screen, 48 h (100 = growth as untreated, 0 = no growth, -100 = all killed)
[1] = system: NCI-H460 lung; conditions: 10 µM unless noted
[2] = system: A549/ATCC NSCLC; conditions: 10 µM unless noted
[3] = system: 786-0 renal; conditions: 10 µM unless noted
[4] = system: COLO 205 colon; conditions: 10 µM
[5] = system: K-562 leukemia; conditions: 10 µM unless noted
[6] = system: MALME-3M melanoma; conditions: 10 µM unless noted
[7] = system: RXF 393 renal; conditions: 10 µM unless noted
[8] = system: SF-295 CNS; conditions: 10 µM unless noted
[9] = system: UACC-257 melanoma; conditions: 10 µM unless noted
[10] = system: SK-MEL-5 melanoma; conditions: 10 µM unless noted
[11] = system: LOX IMVI melanoma; conditions: 10 µM unless noted
[12] = system: SK-MEL-2 melanoma; conditions: 10 µM unless noted
[13] = system: UO-31 renal; conditions: 10 µM unless noted
[14] = system: CAKI-1 renal; conditions: 10 µM unless noted
[15] = system: A498 renal; conditions: 10 µM unless noted
[16] = system: HL-60(TB) leukemia; conditions: 10 µM unless noted
[17] = system: MOLT-4 leukemia; conditions: 10 µM
[18] = system: OVCAR-4 ovarian; conditions: 10 µM unless noted
[19] = system: OVCAR-3 ovarian; conditions: 10 µM unless noted
[20] = system: SW-620 colon; conditions: 10 µM unless noted

Row | Compound | growth [1] | growth [2] | growth [3] | growth [4] | growth [5] | growth [6] | growth [7] | growth [8] | growth [9] | growth [10] | growth [11] | growth [12] | growth [13] | growth [14] | growth [15] | growth [16] | growth [17] | growth [18] | growth [19] | growth [20]
1 | CC1CC=CCC12C(=O)NC(=S)NC2=O (configuration not stated) | 106% | 91.2% | 107% | 122% | 94.2% | 105% | 106% | 99% | 114% | 103% | 106% | 131% | 92.9% | 96.6% | 72.9% | 136% | 109% | 105% | 118% | 104%
2 | CC1(C)N=C(N)N=C(N)N1c1ccc(CCCCc2ccc(S(=O)(=O)F)cc2)c(Cl)c1 | 10.7% | 8.36% (active) | 22.1% | 33.2% | 13.1% | 44.3% | 43.1% | 3.69% (active) | 30.9% | 16.6% | 8.78% (active) | 30.6% | 59.9% | 17% | 37.3% | 19.2% | 18.2% | 80.4% | 35.3% | 17.2%
3 | CNC(=O)Oc1cccc(OC)c1 | 115% | 106% | 107% | 119% |  | 115% | 111% | 121% | 112% | 109% | 100% | 89.8% | 97.5% | 86.1% | 87.8% |  |  | 105% | 121% | 111%
4 | C[As](=O)(O)c1ccc(C(=O)O)cc1 | 112% | 106% | 109% | 115% | 122% | 112% | 95.9% | 99.8% | 102% | 108% | 115% | 99.9% | 93.2% | 120% | 96.3% | 102% | 110% | 113% | 121% | 105%
5 | Cc1cc(NC(=O)CCc2ccc(N3C(N)=NC(N)=NC3(C)C)cc2)ccc1S(=O)(=O)F | 12.3% |  | 20.9% | 36% | 22.8% | 32.3% |  | 5.44% (active) |  | 13.9% | 18.1% | -21.1% (active) | 101% | 34.2% | 59.8% | 13.3% | 21.6% | 62.1% | 71.5% | 23.1%
6 | O=C1NC(=O)C(O)(C2(O)C(=O)NC(=O)NC2=O)C(=O)N1 | 100% |  | 93.4% | 79.9% | 87.9% | 57.9% |  | 133% |  | 86.7% | 91.9% | 77.5% | 86.1% | 104% | 89.1% | 85.9% | 85.2% | 108% | 115% | 96.4%
7 | CCCCCCCC(=O)OCC/C=C/C1OC1C1OC(=O)/C=C\C=C\c2nc(oc2C)/C=C(/C)CCC2OC2C1OC(=O)NC(C)=O (configuration not stated) | -51.5% (active) | 5.19% (active) | -53.8% (active) | -90.3% (active) |  | -12.4% (active) | -58.3% (active) | -37.6% (active) | 5.16% (active) | -93.8% (active) | -21.6% (active) | -44.5% (active) | 2.49% (active) | -6.91% (active) | -82.5% (active) |  |  | 8.12% (active) | 5.74% (active) | -65.4% (active)
8 | C[C@@H]1O[C@@H](O[C@H]2CC[C@@]3(C)[C@H](CCC4[C@@H]3C(O)C[C@]3(C)[C@@H](c5ccc(=O)oc5)CC[C@]43O)C2)[C@H](O)[C@H](O)[C@H]1O (some centres not stated) | -80.7% (active) | -83.6% (active) | -94.1% (active) |  |  | -45.9% (active) | -52.3% (active) | -71.5% (active) | -99.7% (active) | -99.6% (active) | -55.8% (active) | -81% (active) | -97.3% (active) | -68.7% (active) | -27.9% (active) |  |  | -92.9% (active) | -46.7% (active) | -79% (active)
9 | NC(=O)NC(=O)CI | 106% | 98.6% | 88% | -62.4% (active) | 17.7% | -43.6% (active) | 65% | 119% | 79.1% | 93.9% | -67.3% (active) | 92.1% |  |  | 97.9% | 98.3% | 13.8% | 94.4% | 102% | 27.6%
10 | O=C1c2ccccc2C(=O)N1[N+](=O)[O-] | 102% | 95.4% | 100% | 116% | 105% | 89.4% | 103% | 103% | 101% | 104% | 91.6% | 104% | 85.9% | 106% | 93.6% | 113% | 108% | 109% | 106% | 103%
11 | CC(C)[C@]12O[C@H]1[C@@H]1O[C@]13[C@]1(O[C@H]1C[C@H]1C4=C(CC[C@@]13C)C(=O)OC4)[C@@H]2OC(=O)OC(C)(C)C | 2.11% (active) | 16.7% | 11.9% |  |  | -35.6% (active) | -52.2% (active) | -28.7% (active) | -7.48% (active) | -2.1% (active) |  | -55.3% (active) | 1.21% (active) | -49.8% (active) | -36.6% (active) | -15.7% (active) | -3.98% (active) | 29.3% | 5.42% (active) | 1.09% (active)
12 | CCOC(=O)c1cnc(SCc2ccc(Cl)c(Cl)c2)nc1N1CC1 | 41% | 50% | 60% | 67.8% | 21.4% | 68.6% | 66.6% | 39.1% | 79% | 72.6% | 23.7% | 66.2% | 34.7% | 31.1% | 44.3% | 56.8% | 24.5% | 53.6% |  | 33.8%
13 | C[CH2][Pb]([CH2]C)([CH2]C)[O]C(=O)COc1ccccc1 | 4.05% (active) |  | -22% (active) | 1.67% (active) | 4.92% (active) | 21.8% | 7.08% (active) | -62.3% (active) |  | -21.4% (active) | -35.8% (active) | -0.355% (active) | -6.3% (active) | -5.81% (active) | -2.32% (active) | -48.1% (active) | -27.2% (active) | 14.8% | -2.95% (active) | 6.03% (active)
14 | O=C(N/N=C/c1ccc(N(CCCl)CCCl)cc1)c1cc(=O)[nH]c(=O)[nH]1 | 39% | 106% | 83.2% |  |  | 101% | 95.2% | 87.2% | 101% | 98.9% | 93.4% | 109% | 71.7% | 53.2% | 93.7% |  |  | 109% | 115% | 108%
15 | O=CN1N=C(c2ccccc2)CC1c1sc(N(CCCl)CCCl)nc1Cl (configuration not stated) | 106% | 88.4% | 104% | 95.5% | 78.1% | 111% | 108% | 94.8% | 97.4% | 98.5% | 98.6% | 77.2% | 71.7% | 79.6% | 123% | 94% | 85.6% | 96.2% | 96.1% | 105%
16 | O=C(Nc1ccc(S(=O)(=O)F)cc1)Oc1ccccc1 | 102% | 97.2% | 102% | 110% | 100% | 101% | 95.3% | 96.8% | 111% | 96.3% | 95.1% | 107% | 87% | 105% | 97.6% | 105% | 109% | 97% | 105% | 97%
17 | O=[N+]([O-])c1cc([N+](=O)[O-])c(Cl)c(Cl)c1Cl |  | 80.3% | 12.2% | -82.7% (active) | 13% | -48.1% (active) | -86.2% (active) | 98.5% | 20.4% |  | -62.6% (active) | -23.8% (active) | -63.2% (active) |  |  | 19.5% | 2.06% (active) | -31.4% (active) | -99% (active) | 
